Source: PubChem BioAssay AID1159580 (chemical genetic matrix, 2015)
The whole screen tested about 5,500 compounds, of which about 2,000 (36%) were called active. About 18% were inconclusive and are not listed. Cut-off read from the data, not from the text of the source: active = normalized growth mostly below about 0.91 (no sharp cut-off); inconclusive = no clear call, values can overlap the other calls; inactive = mostly above about 0.92. The list shows a part of the results.

Assay: chemical genetic growth profiling, strain panel (AID 1159580);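 note: tested at 20 µM; growth read once vehicle control cultures reached saturation at 30 °C; 1 = growth at the plate median or of vehicle wells; lower values mean less growth of the strain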
Conditions: S. cerevisiae deletion strains, growth OD
[1] = locus YDL101C, strain DUN1, stronger effect = lower value
[2] = locus YHR030C, strain SLT2, stronger effect = lower value
[3] = locus YAR019C, strain CDC15, stronger effect = lower value
[4] = locus YBL105C, strain PKC1, stronger effect = lower value
[5] = locus YBR135W, strain CKS1, stronger effect = lower value
[6] = locus YBR136W, strain MEC1, stronger effect = lower value
[7] = locus YBR160W, strain CDC28, stronger effect = lower value
[8] = locus YDL017W, strain CDC7, stronger effect = lower value
[9] = locus YDL028C, strain MPS1, stronger effect = lower value
[10] = locus YDL108W, strain KIN28, stronger effect = lower value
[11] = locus YDL132W, strain cdc53, stronger effect = lower value
[12] = locus YDL214C, strain PRR2, stronger effect = lower value
[13] = locus YDR052C, strain DBF4, stronger effect = lower value
[14] = locus YDR054C, strain cdc34, stronger effect = lower value
[15] = locus YDR226W, strain ADK1, stronger effect = lower value
[16] = locus YDR477W, strain SNF1, stronger effect = lower value
[17] = locus YER123W, strain YCK3, stronger effect = lower value
[18] = locus YER133W, strain GLC7, stronger effect = lower value
[19] = locus YFL009W, strain cdc4, stronger effect = lower value
[20] = locus YFL029C, strain CAK1, stronger effect = lower value
[21] = locus YFR003C, strain YPI1, stronger effect = lower value
[22] = locus YFR019W, strain FAB1, stronger effect = lower value
[23] = locus YFR028C, strain CDC14, stronger effect = lower value
[24] = locus YGR040W, strain KSS1, stronger effect = lower value
[25] = locus YGR052W, strain FMP48, stronger effect = lower value
[26] = locus YGR092W, strain DBF2, stronger effect = lower value
[27] = locus YHR079C, strain IRE1, stronger effect = lower value
[28] = locus YHR082C, strain KSP1, stronger effect = lower value
[29] = locus YHR205W, strain SCH9, stronger effect = lower value
[30] = locus YIL147C, strain SLN1, stronger effect = lower value
[31] = locus YJL095W, strain BCK1, stronger effect = lower value
[32] = locus YJL128C, strain PBS2, stronger effect = lower value
[33] = locus YJL157C, strain FAR1, stronger effect = lower value
[34] = locus YJR016C, strain ILV3, stronger effect = lower value
[35] = locus YJR066W, strain TOR1 (second series), stronger effect = lower value
[36] = locus YJR066W, strain TOR1, stronger effect = lower value
[37] = locus YKL048C, strain ELM1, stronger effect = lower value
[38] = locus YKL067W, strain YNK1, stronger effect = lower value
[39] = locus YKL101W, strain HSL1, stronger effect = lower value
[40] = locus YKL193C, strain SDS22, stronger effect = lower value
[41] = locus YKL203C, strain TOR2, stronger effect = lower value
[42] = locus YLR113W, strain HOG1, stronger effect = lower value
[43] = locus YLR133W, strain CKI1, stronger effect = lower value
[44] = locus YLR403W, strain SFP1, stronger effect = lower value
[45] = locus YML070W, strain DAK1, stronger effect = lower value
[46] = locus YMR001C, strain CDC5, stronger effect = lower value
[47] = locus YMR205C, strain PFK2 (second series), stronger effect = lower value
[48] = locus YMR277W, strain FCP1, stronger effect = lower value
[49] = locus YNL006W, strain LST8, stronger effect = lower value
[50] = locus YNL020C, strain ARK1, stronger effect = lower value
[51] = locus YNL161W, strain CBK1, stronger effect = lower value
[52] = locus YNL183C, strain NPR1, stronger effect = lower value
[53] = locus YNL207W, strain RIO2, stronger effect = lower value
[54] = locus YNL222W, strain SSU72, stronger effect = lower value
[55] = locus YNL307C, strain MCK1 (second series), stronger effect = lower value
[56] = locus YOL078W, strain AVO1, stronger effect = lower value
[57] = locus YOL136C, strain PFK27, stronger effect = lower value
[58] = locus YOR061W, strain CKA2, stronger effect = lower value
[59] = locus YOR119C, strain RIO1, stronger effect = lower value
[60] = locus YOR231W, strain MKK1, stronger effect = lower value
[61] = locus YOR329C, strain SCD5, stronger effect = lower value
[62] = locus YPL031C, strain PHO85, stronger effect = lower value
[63] = locus YPL153C, strain RAD53, stronger effect = lower value
[64] = locus YPL204W, strain HRR25, stronger effect = lower value
[65] = locus YPL209C, strain IPL1, stronger effect = lower value
[66] = locus YPL256C, strain CLN2, stronger effect = lower value
[67] = locus YPR025C, strain CCL1, stronger effect = lower value
[68] = locus YPR106W, strain ISR1, stronger effect = lower value
[69] = locus YPR111W, strain DBF20, stronger effect = lower value
[70] = strain NNK1, stronger effect = lower value
[71] = strain TSCII, stronger effect = lower value

Measured: normalized growth

CCOc1ccc(/C=C(\C#N)c2cccc(Cl)c2)cc1
active: locus YDL134C, strain PPH21, stronger effect = lower value 0.915 | locus YLR085C, strain ARP6, stronger effect = lower value 0.723 | locus YMR307W, strain GAS1, stronger effect = lower value 0.645
inactive: locus YAL013W, strain DEP1, stronger effect = lower value 0.992 | locus YBR229C, strain ROT2, stronger effect = lower value 0.995 | locus YCL061C, strain MRC1, stronger effect = lower value 1.01 | [1] 1.01 | locus YDR150W, strain NUM1, stronger effect = lower value 0.975 | locus YEL061C, strain CIN8, stronger effect = lower value 0.955 | locus YGR078C, strain PAC10, stronger effect = lower value 0.979 | [2] 0.694 | locus YHR087W, strain rtc3, stronger effect = lower value 0.97 | locus YJL187C, strain SWE1, stronger effect = lower value 1.01 | locus YJR043C, strain POL32, stronger effect = lower value 1 | locus YJR075W, strain HOC1, stronger effect = lower value 0.967 | locus YLR039C, strain RIC1, stronger effect = lower value 0.892 | locus YLR058C, strain SHM2 (second series), stronger effect = lower value 0.982 | locus YLR262C, strain YPT6, stronger effect = lower value 0.952 | locus YML094W, strain GIM5, stronger effect = lower value 0.927 | locus YMR219W, strain ESC1, stronger effect = lower value 0.99 | locus YMR263W, strain SAP30, stronger effect = lower value 0.987 | locus YNL153C, strain GIM3, stronger effect = lower value 1.01 | locus YNL298W, strain CLA4 (second series), stronger effect = lower value 0.936 | locus YNL322C, strain KRE1, stronger effect = lower value 0.975 | locus YNR030W, strain Alg12, stronger effect = lower value 0.928 | locus YPL055C, strain LGE1, stronger effect = lower value 0.95 | locus YPL241C, strain CIN2, stronger effect = lower value 0.933 | locus YPR135W, strain CTF4, stronger effect = lower value 0.987

CC(C)(C)CN/C(C#N)=C(/C#N)NCc1cccc(Cl)c1
inactive: [3] 0.993 | [4] 0.991 | [5] 0.98 | [6] 0.991 | [7] 0.991 | [8] 0.994 | [9] 0.993 | [1] 0.982 | [10] 0.997 | [11] 0.987 | [12] 0.991 | [13] 0.996 | [14] 0.991 | [15] 0.973 | [16] 0.988 | [17] 0.947 | [18] 0.988 | [19] 0.988 | [20] 0.992 | [21] 0.991 | [22] 0.99 | [23] 0.983 | [24] 0.966 | [25] 0.947 | [26] 0.871 | [2] 0.977 | [27] 0.995 | [28] 1.01 | [29] 0.896 | [30] 1 | [31] 0.883 | [32] 0.95 | [33] 0.982 | [34] 0.987 | [35] 0.97 | [36] 1 | [37] 0.986 | [38] 0.977 | [39] 0.954 | [40] 0.984 | [41] 1.04 | [42] 0.915 | [43] 0.974 | [44] 0.941 | [45] 0.965 | [46] 0.995 | [47] 0.973 | [48] 0.992 | [49] 0.978 | [50] 0.974 | [51] 0.984 | [52] 0.945 | [53] 0.98 | [54] 0.984 | [55] 0.877 | [56] 0.981 | [57] 0.955 | [58] 1 | [59] 1.04 | [60] 0.931 | [61] 0.99 | [62] 0.99 | [63] 0.988 | [64] 0.967 | [65] 0.982 | [66] 1.08 | [67] 0.986 | [68] 0.989 | [69] 0.964 | [70] 0.987 | [71] 0.985

CS(=NC(=O)c1cccc(Cl)c1)c1ccc(OC(=O)c2ccc(Cl)cc2)cc1 (stereo not given)
inactive: [3] 0.969 | [4] 0.966 | [5] 0.97 | [6] 0.966 | [7] 0.967 | [8] 0.968 | [9] 0.964 | [1] 0.972 | [10] 0.964 | [11] 0.958 | [12] 0.958 | [13] 0.954 | [14] 0.967 | [15] 0.966 | [16] 0.972 | [17] 0.924 | [18] 0.95 | [19] 0.966 | [20] 0.966 | [21] 0.968 | [22] 0.943 | [23] 0.966 | [24] 0.96 | [25] 0.98 | [26] 0.981 | [2] 1.08 | [27] 1.1 | [28] 1.06 | [29] 1 | [30] 0.958 | [31] 0.946 | [32] 0.944 | [33] 0.949 | [34] 0.969 | [35] 0.983 | [36] 1.05 | [37] 0.945 | [38] 0.949 | [39] 0.935 | [40] 0.964 | [41] 1.02 | [42] 0.876 | [43] 0.952 | [44] 1 | [45] 0.94 | [46] 0.964 | [47] 0.934 | [48] 0.968 | [49] 0.979 | [50] 0.949 | [51] 0.971 | [52] 1.01 | [53] 0.964 | [54] 0.97 | [55] 0.982 | [56] 0.959 | [57] 0.936 | [58] 0.926 | [59] 1.01 | [60] 0.909 | [61] 0.969 | [62] 0.941 | [63] 0.968 | [64] 0.952 | [65] 0.974 | [66] 1.06 | [67] 0.968 | [68] 0.974 | [69] 0.975 | [70] 0.972 | [71] 0.965
